Experimental data reported in PubChem BioAssay (NCI).
“And” between values parts separate entries of the source, which are not always exact repeats. Equal entries are not always repeated. This is part of a sample that, as a whole, favours compounds with a hit. Of some 83,000 tested, about 20% had one in any assay.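 The endpoint reported here, percent growth, reads 100 for growth as untreated, 0 for no net growth and -100 for all cells dead.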 Values without a mark were called inactive. The source made the active and inactive calls. The calls were made as follows: active = growth percent below 10; inactive = the rest.

What follows are molecules tested on HL-60(TB) leukemia (assay: NCI-60 one-dose screen, 48 h (100 = growth as untreated, 0 = no growth, -100 = all killed)). Conditions: 10 µM unless noted.
CN(C)C/C=C/C(=O)Nc1cc2c(Nc3ccc(F)c(Cl)c3)ncnc2cc1O[C@H]1CCOC1 was tested, and the growth was -44.7% (active). Cn1c2nc3ccccc3c-2nc2ccccc21 was tested, and the growth was 88.8% and 55.2%. CC1(C)CC[C@]2(C(=O)NCCNCCN)CC[C@]3(C)C(=CC[C@@H]4[C@@]5(C)CCC(=O)C(C)(C)[C@@H]5CC[C@]43C)[C@@H]2C1 was tested, and the growth was -52.9% (active). With CCN(CC)S(=O)(=O)c1ccc(OC)c(NC(=O)c2[nH]c(C)c3c2CCCCC3=O)c1 the growth was 4.18% (active). CCOC(=O)C(=O)C(C(=O)OCC)c1ccccc1 (stereo unspecified) showed a growth of 95.6%. With COc1ccc(-c2ccc(-c3ccc(C(=N)N)c(F)c3)s2)cc1 the growth was -79.4% (active).
